Structures can show the parent of a compound that is named as a salt.
System: MDA-MB-468
Experiment: phospho-S6 immunofluorescence (DAPI-normalised), per-plate z-score; higher = higher phospho-S6 signal (less pathway suppression)
Details: 24 h
Experimental: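 GPCR-targeted compound library (MedChemExpress HY-L006) tested on MDA-MB-468 PTEN-null TNBC cells in 384-well plates at 0.1, 1 or 10 uM, combined with vehicle, GDC0941 450 nM or lapatinib 1 uM, for 24 h. Phospho-S6 (S240/244) immunofluorescence normalised to DAPI and expressed as a per-plate z-score; values are the mean of biological triplicates.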

| SMILES | phospho-S6 immunofluorescence (z-score) (co-treatment: GDC0941 450 nM) | phospho-S6 immunofluorescence (z-score) (co-treatment: lapatinib 1 uM) | phospho-S6 immunofluorescence (z-score) (co-treatment: vehicle) |
| --- | --- | --- | --- |
| CCCCCCn1c(O)c(N=NC(=O)c2ccccc2)c2ccccc21 (compound 10 µM) | -2.97 | -0.75 | 0.59 |
| CCc1cnc(N2CCC(c3nc(COc4ccc(-n5cnnn5)cc4)cs3)CC2)nc1 (compound 10 µM) | -3.23 | -3.56 | -6.72 |
| CN1CCN(CCc2ccc(Cl)c(Cl)c2)CC1 [BD1063 (dhydrochloride)] (compound 10 µM) | 0.51 | -1.56 | -0.49 |
| CC1=C(C)C(=O)C(C(CCCCCC(=O)O)c2ccccc2)=C(C)C1=O (configuration not stated) [Seratrodast] (compound 10 µM) | 1.01 | 1.15 | 0.08 |
| COc1cc(N)c(Cl)cc1C(=O)NC1CCN(Cc2ccccc2)CC1 [Clebopride (malate)] (compound 10 µM) | 0.46 | -0.14 | 0.29 |
| CC(C)(C)NCC(O)COc1cccc2c1CCC(=O)N2 (configuration not stated) [Carteolol (hydrochloride)] (compound 10 µM) | 0.64 | 0.45 | -0.38 |
| CCCc1nc2c(C)cc(-c3nc4ccccc4n3C)cc2n1Cc1ccc(-c2ccccc2C(=O)O)cc1 [Telmisartan] (compound 10 µM) | 0.54 | 1.6 | 0.35 |
| COc1ccc(CC(C)NCC(O)c2ccc(O)c(NC=O)c2)cc1 (configuration not stated) [Formoterol (Fumarate)] (compound 10 µM) | 1.08 | 0.77 | 0.16 |
| CCCN[C@@H]1CCc2nc(N)sc2C1 [Dexpramipexole (dihydrochloride)] (compound 10 µM) | 1.16 | 0.15 | 0.4 |
| NC(=O)C(c1ccccc1)(c1ccccc1)[C@@H]1CCN(CCc2ccc3c(c2)CCO3)C1 [Darifenacin (hydrobromide)] (compound 10 µM) | -1.6 | -1.5 | 0.03 |
| Clc1ccc(Cn2c(CN3CCCC3)nc3ccccc32)cc1 [Clemizole (hydrochloride)] (compound 10 µM) | -3.06 | 0.26 | -1.37 |
| C=C[C@@]1(C)CC(=O)[C@]2(O)[C@@]3(C)[C@@H](O)CCC(C)(C)[C@@H]3[C@H](O)[C@H](OC(C)=O)[C@@]2(C)O1 [Forskolin] (compound 10 µM) | 1.82 | 2.65 | 0.23 |
| CN(C)C(=O)C(CCN1CCC(O)(c2ccc(Cl)cc2)CC1)(c1ccccc1)c1ccccc1 [Loperamide (hydrochloride)] (compound 10 µM) | -1.31 | -3.22 | -0.37 |
| CC(C)OC(=O)N1CCC(Oc2ncnc3c2cnn3-c2ccc(S(C)(=O)=O)cc2F)CC1 (compound 10 µM) | -0.32 | -0.15 | -0.38 |
| COc1ccc2cccc(CCNC(C)=O)c2c1 [Agomelatine] (compound 10 µM) | 0.97 | 0.54 | 0.35 |
| CC(C)(N)C(=O)N[C@H](COCc1ccccc1)C(=O)N1CCC2(CC1)CN(S(C)(=O)=O)c1ccccc12 [Ibutamoren (Mesylate)] (compound 10 µM) | -2.77 | -7.75 | -5.38 |
| Clc1cccc(Cl)c1NC1=NCCN1 [Clonidine (hydrochloride)] (compound 10 µM) | 0.37 | 0.75 | 1.03 |
| C[C@H](N)[C@H](O)c1cccc(O)c1 [Metaraminol (tartrate)] (compound 10 µM) | 0.64 | 0.89 | 0.73 |
| O=S(=O)(O)c1cc(O)ccc1O [Ethamsylate] (compound 10 µM) | 0 | -0.05 | 0.76 |
| CCN(CC)CCCC(C)Nc1nc(C)cc(Nc2ccc3nc(C)cc(N)c3c2)n1 (configuration not stated) (compound 10 µM) | 0.95 | 1.82 | 0.49 |
| OCCN1CCN(CCCN2c3ccccc3Sc3ccc(Cl)cc32)CC1 [Perphenazine] (compound 10 µM) | -1.28 | -5.07 | 0.82 |
| CCCC(=O)Nc1ccc(OCC(O)CNC(C)C)c(C(C)=O)c1 (configuration not stated) [Acebutolol (hydrochloride)] (compound 10 µM) | 1.02 | 0.15 | -0.08 |
| CC(C)(C)NCC(O)c1ccc(O)c(CO)c1 (configuration not stated) [Salbutamol (hemisulfate)] (compound 10 µM) | 0.44 | 1.46 | 0.8 |
| Cc1cc(O[C@@H](CCC(F)(F)F)c2ccc(C(=O)NCCC(=O)O)cc2)cc(C)c1-c1ccc(C(C)(C)C)cc1 [Adomeglivant] (compound 10 µM) | -4.72 | -7.2 | -6.79 |

Reference: the supplement of paper PMC7411640
